The whole screen tested about 220,000 compounds, of which fewer than 10 were called active. Not shown: some 92% with an inconclusive outcome. How the calls were made is not given here. These entries were drawn from the full list.

For the assay, the target named is Guanine nucleotide-binding protein G(o) subunit alpha (Homo sapiens) + Regulator of G-protein signaling 19 (Homo sapiens) (UniProt P09471+P49795). The assay is described as follows: regulators of RGS19 binding to Galphao, biochemical, multiplexed bead flow cytometry (AID 1440).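 Further: fluorescent Galpha o activated by aluminum fluoride binding bead-coupled RGS19.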 The following applies: at 10 µM. For orientation: In flow cytometry, cells or beads pass a laser one at a time.
Chain of Guanine nucleotide-binding protein G(o) subunit alpha (Homo sapiens) + Regulator of G-protein signaling 19 (Homo sapiens) (P09471 whole entry, looked up): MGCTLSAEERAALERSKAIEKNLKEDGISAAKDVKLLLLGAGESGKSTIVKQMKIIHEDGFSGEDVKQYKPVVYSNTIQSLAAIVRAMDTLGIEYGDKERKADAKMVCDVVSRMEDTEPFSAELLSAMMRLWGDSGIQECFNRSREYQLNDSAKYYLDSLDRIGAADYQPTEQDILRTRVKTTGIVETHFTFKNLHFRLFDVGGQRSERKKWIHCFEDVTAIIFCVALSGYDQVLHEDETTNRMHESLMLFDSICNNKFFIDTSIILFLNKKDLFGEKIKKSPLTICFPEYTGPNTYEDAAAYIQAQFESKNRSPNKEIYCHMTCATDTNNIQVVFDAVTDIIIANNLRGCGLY
Chain of Guanine nucleotide-binding protein G(o) subunit alpha (Homo sapiens) + Regulator of G-protein signaling 19 (Homo sapiens) (P49795 whole entry, looked up): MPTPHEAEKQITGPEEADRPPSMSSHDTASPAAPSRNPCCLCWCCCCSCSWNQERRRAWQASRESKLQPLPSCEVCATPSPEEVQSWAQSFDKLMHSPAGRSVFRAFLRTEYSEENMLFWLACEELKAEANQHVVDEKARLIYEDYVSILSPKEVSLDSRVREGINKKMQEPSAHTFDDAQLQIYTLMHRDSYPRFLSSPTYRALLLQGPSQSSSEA
As for `O=C(c1ccccc1)N1CCCCCC1`, the binding response (% of control) was determined as 58.2%.

In the case of `O=C(NC1CCCC1)C1CCC(CNS(=O)(=O)c2cccs2)CC1` (configuration not stated), the binding response (% of control) was determined as 88.8%. Next, `CCOC(=O)c1ccc(N2CN=C3SCC(=O)N3C2)cc1`: 94.6%.

As to `COc1ccc(-c2[nH]nc3c2C(c2ccsc2)C(C#N)=C(N)O3)cc1` (configuration not stated), the binding response (% of control) is 80.2%. The same measure for `COc1ccccc1NC(=O)CSc1nnc(C2CCCCC2)n1C`: 50.3%; for `CC/C(Cc1ccccc1)=N/NC(=O)c1cccc(Br)c1`: 130%. Next, `COC(=O)c1c(CSc2cccc(C)c2)noc1C(=O)NCc1ccco1`: 102%; `CC(C)COCC1CC2(CC(C)C(=O)CC2=O)C(=O)O1` (configuration not stated): 56.6%; `CCc1nnc(NC(=O)COC(=O)CN2C(=O)c3ccccc3C2=O)s1`: 62.2%. For `COCCn1c(SCC(=O)c2ccc3c(c2)OCCO3)nnc1C(C)C`, the binding response (% of control) was 59.5%.

Turning to `Cc1onc(-c2c(Cl)cccc2Cl)c1C(=O)Nn1cnnc1`, the binding response (% of control) worked out at 102%. Next, `CCc1ncc(C(=O)c2ccc(OC)cc2)n1C`: 108%; `O=C(CN1CCCCCC1=O)OCc1ncc(-c2ccccc2)o1`: 96.5%.

As for `O=C1Nc2ccccc2/C1=C\c1cccn1-c1ccc(OC(F)(F)F)cc1`, the binding response (% of control) was found to be 63.3%. Regarding `Cc1ccc(C(=O)CSc2nc(N)cc(=O)[nH]2)cc1`, the binding response (% of control) turned out to be 64.8%. Next, `C/C(=N\NC(=O)CSc1nc2nc(C)cc(C)n2n1)c1ccccc1`: 96.1%; `O=C(NCCCCC(NC(=O)c1ccc([N+](=O)[O-])cc1)C(=O)O)c1ccc([N+](=O)[O-])cc1` (configuration not stated): 95.5%; `CCOC(=O)Cn1nc(/C=C/c2ccc(C)cc2)ccc1=O`: -18.6%. Next, `COC(=O)c1sccc1-c1ccc(C(=O)Nc2ccccc2)o1`: 122%; `Cc1ccc(-c2cc(C(=O)OCC(=O)Nc3cc(C)on3)c3ccccc3n2)c(C)c1`: 81.7%. As to `O=C(CSc1nc2ccccc2c(=O)n1CC1CCCO1)NCC1CCCO1` (configuration not stated), the binding response (% of control) worked out at 94.2%. Next, `COC(=O)C(NC(=O)Nc1ccccc1OC)C(C)C` (configuration not stated): 93.4%; `CCOC(=O)C1=C(C)NC2=C(C(=O)c3ccccc32)C1c1cccnc1` (configuration not stated): 104%; `CC(=O)Nc1ccc(OCC=C(Cl)Cl)cc1`: 82.1%. As for `O=C(NCc1ccccc1)c1ccccc1OCC(=O)N1CCCCC1`, the binding response (% of control) was determined as 38.1%. The same measure for `NC(=S)N/N=C1\CCSc2ccc(Cl)cc21`: 69%; for `Cc1ccc(S(=O)(=O)c2c(N)n(Cc3ccco3)c3nc4ccccc4nc23)cc1C`: 92.1%; for `Cc1ccc(C(=O)NNC(=O)C2CCN(Cc3ccccc3)CC2)cc1`: 96.2%. Next, `CC1(C)C2CCC1(CS(=O)(=O)NCc1ccc(C(=O)O)cc1)C(=O)C2` (configuration not stated): 107%. The same measure for `C[C@H](NS(=O)(=O)c1ccccc1F)C(=O)OCC(=O)N1CCc2ccccc21`: 106%; for `CC(=O)c1cc2c(cc1NS(=O)(=O)c1ccccc1)OCO2`: 94.9%; for `Clc1ccc(Cc2noc(CN3CCN(c4ccccc4)CC3)n2)c(Cl)c1`: -14.4%. For the molecule `CC1(C)Cc2c(c(N3CCOCC3)nc3snc(N)c23)CO1`, the binding response (% of control) is 20.9%. The same measure for `O=S1(=O)C=CC(N2CCOCC2)C1` (configuration not stated): 162%. As to `CCC(=O)NCCc1cc2cc(C)c(C)cc2[nH]c1=O`, the binding response (% of control) was found to be 96.3%. As for `Cc1noc(C)c1C(=O)Nc1cccnc1`, the binding response (% of control) came out at 77.2%. Next, `Cc1ccc(S(=O)(=O)N2CCSC2)cc1C`: 113%; `COC(=O)Cc1c(C)nc2nc(-c3ccc(Cl)cc3)[nH]n2c1=O`: 112%. The same measure for `CC(C)(C#N)NC(=O)c1ccco1`: 87.8%; for `Cc1cc2cc(CN(Cc3ccco3)C(=O)NCc3ccccc3)c(=O)[nH]c2cc1C`: 98.1%. The same measure for `COc1ccc(-c2nc(-c3ccccc3)nc(N3CCN(C)CC3)c2C#N)cc1`: 114%. For `O=S1(=O)CCN2C(Cc3ccc(SC(F)F)cc3)=CSC2=N1`, the binding response (% of control) is 121%. The same measure for `Cc1ccc(Cl)c(NC(=O)COC(=O)c2ccccc2C(=O)c2ccc(Cl)c([N+](=O)[O-])c2)c1Cl`: 115%. The same measure for `CCCCN1c2ccccc2N(CCCO)c2cc(C)nnc21`: 99%. For the molecule `O=C(NCC(c1cccnc1)N1CCN(c2ccc(F)cc2)CC1)C1CCCCC1` (configuration not stated), the binding response (% of control) was 104%.

For `CC12CC(c3ccccc3O1)N(C(=O)c1ccco1)C(=O)N2c1ccccc1` (configuration not stated), the binding response (% of control) was 95.1%. Next, `Cn1cnnc1SCC(=O)N1N=C2/C(=C/c3ccco3)CCCC2C1c1ccco1` (configuration not stated): 61.5%; `CC(NS(=O)(=O)c1cccc(Cl)c1)C(=O)Nc1ccc(-c2nc3ccccc3s2)cc1` (configuration not stated): 115%. With `Cc1nn(Cc2ccc(Cl)cc2)c(C)c1N`, the binding response (% of control) is 8.58%. The same measure for `CC(C)SCCCCOc1ccc2ccccc2c1`: 88.9%; for `CCOC(=O)c1nnn(-c2nc(N3CCCC3)nc(N3CCCC3)n2)c1-c1ccccc1`: 112%; for `CN(C)S(=O)(=O)c1ccc(C(=O)Nc2nnc(SCc3ccccc3)s2)cc1`: -32.2%. For the molecule `Cc1cc(C)n(C2CCCCC2OC(=O)c2ccccc2)n1` (configuration not stated), the binding response (% of control) was found to be 110%. Consider `CC1CN(S(=O)(=O)c2cccc(-c3cn4ccccc4n3)c2)CC(C)O1` (configuration not stated), for which the binding response (% of control) is 105%.

For the molecule `O=C(CSc1nnc(COc2ccc(Cl)cc2)o1)N1c2ccccc2CCc2ccccc21`, the binding response (% of control) came to 98.2%.

As for `COc1ccc(Cc2nc3ccc(S(N)(=O)=O)cc3[nH]2)cc1OC`, the binding response (% of control) turned out to be 56.5%.

As for `COc1ccc(C(=O)CN(C(=O)c2ccc(Cl)cc2)N2C(=O)C3CCCCC3C2=O)cc1` (configuration not stated), the binding response (% of control) was 103%. On to `Cc1c(NC(=O)CSc2nc3c(cnn3-c3ccccc3)c(=O)[nH]2)c(=O)n(-c2ccccc2)n1C`, for which the binding response (% of control) was found to be 125%.

As for `CC(C)CC1=C/C(=C/c2ccc(-c3ccccc3)o2)C(=O)O1`, the binding response (% of control) is 71.1%.

`Cc1ccc(Cl)c(OCCN2CCCC(C)C2)c1` (configuration not stated): the binding response (% of control) stood at 118%. The same measure for `Cc1cc(=O)n2[nH]c(SCc3ccccc3)nc2n1`: 102%; for `O=C(c1ccccc1F)N1CCN(c2ccccc2)CC1`: 64.3%; for `Cn1cc(CN(CCCN2CCOCC2)C(=S)Nc2cccc(Cl)c2)c2ccccc21`: -17%.

In the case of `COC(=O)c1cc(OC)c(OC)cc1NC(=S)N1CCCC(CO)C1` (configuration not stated), the binding response (% of control) turned out to be 98.1%. Consider `Cc1ccc(NC(=O)N(Cc2ccco2)Cc2cc3cc(C)cc(C)c3nc2Cl)cc1`, for which the binding response (% of control) worked out at 92.8%.

For the molecule `CCOc1ccc(-c2nnc(N)o2)cc1`, the binding response (% of control) was 71.8%. As to `CC(=O)Nc1ccc(NC(=O)Oc2ccccc2)cc1`, the binding response (% of control) was determined as 99.1%. Next, `CCOC(=O)c1c(C)n(-c2ccc(OC)cc2)c2c(C/C(C)=N/O)c(Br)c(OC)c(O)c12`: 120%; `COc1cccc(C2=CC(c3ccc(OC)c(OC)c3OC)n3nnnc3N2)c1` (configuration not stated): 102%; `O=Nc1c(O)n(Cc2ccc(Cl)c(Cl)c2)c2ccccc12`: 70.4%.

In the case of `CCOC(=O)c1nnc(-c2cccs2)nc1NC(C)C`, the binding response (% of control) was 220%. Regarding `CCOC(=O)c1nnn(-c2nc(OC)nc(N3CCCCC3)n2)c1-c1ccccc1`, the binding response (% of control) turned out to be 69.6%. The same measure for `O=C(c1cnccn1)N(Cc1cccs1)C1(C(=O)NC2CCCCC2)CCCCC1`: -941%; for `COc1ccc(Br)cc1-c1noc(-c2ccncc2)n1`: 92.5%.

As to `Cc1ccc(C(=O)NC(=S)N2CCN(C)CC2)cc1`, the binding response (% of control) is 97.8%. As to `CC(=O)c1nc2ccccc2n1S(=O)(=O)c1ccc(C)cc1`, the binding response (% of control) worked out at 97.2%.

On to `Clc1ccc(/C=N/N2CCN(Cc3ccccc3Cl)CC2)cc1`, for which the binding response (% of control) worked out at 100%. For the molecule `COc1ccc(N2CCN(C(=O)CSc3nnnn3-c3ccc4c(c3)OCCO4)CC2)cc1`, the binding response (% of control) stood at 94.7%. The same measure for `COc1ccc(N(C(=O)Cn2nnc3ccccc32)C(C(=O)NCc2ccco2)c2cccnc2)cc1` (configuration not stated): 110%; for `CC(C)(C)OC(=O)N1CCOCCOCCNCCOCCOCC1`: 98.6%. The same measure for `CN=C(Nc1cc(C)nn1-c1ccccc1)c1ccccc1`: 113%; for `COCCCNC(=O)c1ccc(NS(C)(=O)=O)cc1`: 96.8%. As to `Cc1ccc(CNCC2CCCO2)o1` (configuration not stated), the binding response (% of control) is 96.8%. Consider `COc1ccc2c(c1)c(C(=O)CNc1nc(C)cs1)c(C)n2C`, for which the binding response (% of control) is 44.3%. `FC(F)Oc1ccc(-c2c[n+]3c(n2-c2ccccc2)CCCCC3)cc1`: the binding response (% of control) came to 256%. On to `Cc1nn(Cc2ccc(F)cc2)c(C)c1NC(=O)c1cnn2cccnc12`, for which the binding response (% of control) was 109%.

On to `CC1=C(C(N)=O)C(c2cccc(OCc3ccccc3)c2)n2nnnc2N1` (configuration not stated), for which the binding response (% of control) worked out at 91.9%. On to `Cc1ccc(Cl)cc1N(Cc1ccc(C(=O)NCc2cccnc2)cc1)S(=O)(=O)c1ccccc1`, for which the binding response (% of control) came out at 98.3%.

Regarding `CCCCCOc1ccc(NC(=O)CCCC(=O)O)cc1`, the binding response (% of control) worked out at 81.9%.

On to `C#CCn1cnc2c(cnn2-c2ccc(C)c(C)c2)c1=O`, for which the binding response (% of control) turned out to be 106%. The same measure for `COc1ccc(C(=O)CSc2nc3ncccc3[nH]2)cc1OC`: 52.5%.

Consider `CCn1cc(C(=O)NCC2CCCO2)c2cc(OC)c(OC)cc2c1=O` (configuration not stated), for which the binding response (% of control) is 103%. As to `Cc1cc(C)nc(SCC(=O)N2CCC(C(N)=O)CC2)n1`, the binding response (% of control) is 105%. With `CCC(=O)N1CCc2cc(S(=O)(=O)NC(Cc3ccccc3)C(=O)Nc3nccs3)ccc21` (configuration not stated), the binding response (% of control) was -46.3%. Next, `O=c1[nH]c2cc3c(cc2cc1CN(Cc1ccc2c(c1)OCO2)Cc1nnnn1CC1CCCO1)OCO3` (configuration not stated): 90.7%.

For the molecule `Cc1ccc(/C=C2\CCCC3=C2NC(=S)NC3c2ccc(C)cc2)cc1` (configuration not stated), the binding response (% of control) stood at 203%. Next, `C=CCn1c2ccccc2c2nnc(SCN3C(=O)c4ccccc4C3=O)nc21`: 77.7%; `CCCC(C)NC(=O)Cc1ccccc1[N+](=O)[O-]` (configuration not stated): 110%. `O=C(CN1CCSCC1)N1CCc2[nH]c3ccc(Br)cc3c2C1`: the binding response (% of control) turned out to be 66.9%. Consider `CCc1ccc(OCC(=O)Nc2cc(S(=O)(=O)CC)ccc2O)cc1`, for which the binding response (% of control) came out at 89.9%. `Cc1ccc(NC(CC(=O)c2ccccc2)c2ccc(F)cc2)cc1` (configuration not stated): the binding response (% of control) worked out at 100%. Next, `O=C1COc2ccc(C(=O)NCc3ccc4c(c3)OCO4)cc2N1`: 104%. For `CC(NC(=O)C(=O)NN=C1CCCCCCCCCCC1)c1ccccc1` (configuration not stated), the binding response (% of control) turned out to be 101%. Next, `COc1ccc(-c2nn[nH]n2)cc1OC`: 116%; `O=C(CN1CCOCC1)Nc1ncc(Cc2ccccc2Cl)s1`: 108%. Next, `Clc1ccc(-c2nn3c(C4COc5ccccc5O4)nnc3s2)cc1` (configuration not stated): 17.6%; `C/C(CC(=O)Nc1cccc(Cl)c1C)=N\NC(=O)C(=O)NCC(C)C`: 105%. The same measure for `COC(=O)CNC(=O)COC(=O)c1ccc(OC)c([N+](=O)[O-])c1`: 98.3%. As for `CCN1CCN(C(c2cccs2)C(C)NC(=O)c2c(F)cccc2F)CC1` (configuration not stated), the binding response (% of control) worked out at 114%. The same measure for `BrC(/C=C\c1ccccc1)=N/Nc1nc(N2CCOCC2)nc(N2CCOCC2)n1`: 98.4%.

With `O=C(c1ccccc1NS(=O)(=O)c1ccc(Br)s1)N1CCCC1`, the binding response (% of control) worked out at 102%. Next, `Cc1cc(C)c(C#N)c(SCC(=O)N2CCCCC2)n1`: 91.6%.

Source of the values: PubChem BioAssay AID1440 (NMMLSC, 2008).
